The panel holds about 83,000 compounds, 20% with a hit somewhere; the sample as a whole holds those more often.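 Note: values are percent growth. 100 is the growth of untreated cells, values between 100 and 0 indicate rising inhibition; between -100 and 0 indicates cell death.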 Values without a mark were called inactive. The source made the active and inactive calls. The calls were made as follows: active = growth percent below 10; inactive = the rest.

Among the test systems are NCI-H23 lung; NCI-H226 lung; NCI-H322M lung; HOP-62 NSCLC; NCI-H460 lung; HOP-92 NSCLC; A549/ATCC NSCLC; 786-0 renal; COLO 205 colon; DU-145 prostate; K-562 leukemia; MALME-3M melanoma; MDA-MB-231 breast; RXF 393 renal; SF-268 CNS; SF-295 CNS; SF-539 CNS; UACC-257 melanoma; M14 melanoma; NCI-H522 lung.
Assay in all cases: NCI-60 one-dose screen, 48 h (100 = growth as untreated, 0 = no growth, -100 = all killed)
What all share (details): 10 µM unless noted

For `Cn1cc(-c2nonc2-c2c[nH]c3ccc(F)cc23)c2cc(Br)ccc21`, the growth was 52.7% in the assay on NCI-H23 lung; 79.5% in the assay on NCI-H226 lung; 44.9% in the assay on NCI-H322M lung; 40.5% in the assay on HOP-62 NSCLC; 19.8% in the assay with NCI-H460 lung; 76% in the assay on HOP-92 NSCLC. For the same molecule, the growth in the assay on A549/ATCC NSCLC was 35.9%; in the assay with 786-0 renal, 45.9%; with COLO 205 colon it was 54%; in the assay on DU-145 prostate it was 50.2%; in the assay on K-562 leukemia, 7.64% (active); in the assay on MALME-3M melanoma, 61%. In addition, the growth in the assay with MDA-MB-231 breast was 34.9%; in the assay on RXF 393 renal, 74.2%; with SF-268 CNS, 49.9%; in the assay with SF-295 CNS it was 36.5%; in the assay on SF-539 CNS, 67.8%; with UACC-257 melanoma it was 63.3%. In addition, the growth in the assay with M14 melanoma was 36.5%.
`CN1C(=O)N(C)C2C1NC(=S)N2/N=C/C=C/c1ccccc1[N+](=O)[O-]` (configuration not stated): the growth with NCI-H23 lung was 38.2%; in the assay on NCI-H226 lung, 28.4%; in the assay on NCI-H322M lung it was 49.3%; in the assay on HOP-62 NSCLC it was 26.2%; with NCI-H460 lung, 12.6%; in the assay with HOP-92 NSCLC, 33.9%. Further, the growth in the assay with NCI-H522 lung is 9.84% (active); in the assay on 786-0 renal it was 26.6%; in the assay on COLO 205 colon, 14.3%; in the assay with DU-145 prostate it was 18.7%; with K-562 leukemia, 14.7%; with MALME-3M melanoma it was 54.4%. The growth in the assay on MDA-MB-231 breast is 56.1%; in the assay on RXF 393 renal it was 13.1%; in the assay with SF-268 CNS, 41.3%; with SF-295 CNS, 9.8% (active); in the assay with SF-539 CNS it was 2.83% (active); with UACC-257 melanoma it was 44.1%. For the same molecule, the growth in the assay with M14 melanoma is 6.06% (active).
Take `Cc1ccccc1OCC(O)COc1ccccc1C`: the growth in the assay with NCI-H23 lung was 404%; in the assay on NCI-H226 lung, 97.9%; with NCI-H322M lung it was 95.4%; with HOP-62 NSCLC, 96.2%; in the assay with NCI-H460 lung, 96.8%; in the assay with HOP-92 NSCLC, 93.9%. The growth in the assay on NCI-H522 lung was 77%; with 786-0 renal, 100%; in the assay on COLO 205 colon, 98.2%; in the assay with DU-145 prostate, 120%; in the assay on K-562 leukemia it was 114%; in the assay with MALME-3M melanoma it was 88.5%. The growth in the assay with MDA-MB-231 breast was 103%; in the assay with RXF 393 renal, 80.5%; in the assay with SF-268 CNS, 99.4%; in the assay with SF-295 CNS, 98.5%; in the assay on SF-539 CNS, 95.9%; in the assay on UACC-257 melanoma, 89.2%. Also, the growth in the assay with M14 melanoma is 98.5%.
As for `O=C(CCCCl)NNc1nccc(Nc2ccc(S(=O)(=O)Nc3ccncc3)cc2)n1`, the growth in the assay with NCI-H23 lung was 99.3%; in the assay on NCI-H226 lung, 104%; in the assay on NCI-H322M lung, 102%; in the assay with HOP-62 NSCLC it was 94.6%; with NCI-H460 lung, 109%; in the assay with HOP-92 NSCLC, 98.5%. In addition, the growth in the assay on NCI-H522 lung was 99.7%; in the assay on 786-0 renal, 95.2%; in the assay with COLO 205 colon it was 111%; with DU-145 prostate, 103%; in the assay on K-562 leukemia, 111%; in the assay with MALME-3M melanoma, 108%. Moreover, the growth in the assay on MDA-MB-231 breast was 116%; with RXF 393 renal it was 117%; in the assay with SF-268 CNS, 95.9%; with SF-295 CNS, 96.7%; in the assay on SF-539 CNS, 102%; in the assay with UACC-257 melanoma, 96.3%. In the assay on M14 melanoma, the growth is 97.7%.
Consider `NC(=S)N/N=C/c1cn(-c2ccccc2)nc1-c1cc2ccccc2oc1=O`, for which the growth with NCI-H23 lung was 78.2%; in the assay with NCI-H226 lung, 81.3%; in the assay with NCI-H322M lung it was 89.2%; in the assay on HOP-62 NSCLC, 72.3%; in the assay with NCI-H460 lung it was 21%; in the assay on HOP-92 NSCLC it was 79.7%. Besides, the growth in the assay with NCI-H522 lung is 36.5%; in the assay with 786-0 renal, 62.4%; in the assay with COLO 205 colon it was 46.4%; with DU-145 prostate it was 85.3%; in the assay on K-562 leukemia it was 17.1%; with MALME-3M melanoma, 48.8%. Further, the growth is 34.3% with MDA-MB-231 breast; 78% in the assay with RXF 393 renal; 66.1% with SF-268 CNS; 48.1% in the assay with SF-295 CNS; 57.2% in the assay on SF-539 CNS; 71.5% in the assay with UACC-257 melanoma. For the same molecule, in the assay on M14 melanoma, the growth is 22.1%.
Regarding `CN(C)c1ccc(-c2cc(-c3ccc(Nc4nc(Nc5ccc(Cl)cc5)nc(Nc5ccc(Cl)cc5)n4)cc3)nc(N)c2C#N)cc1`, the growth in the assay with NCI-H23 lung was 87.8%; in the assay on NCI-H226 lung, 107%; in the assay on NCI-H322M lung, 115%; with HOP-62 NSCLC, 73%; in the assay on NCI-H460 lung, 86.3%; in the assay with HOP-92 NSCLC, 46.3%. The growth is 87.6% in the assay with NCI-H522 lung; 72.4% in the assay with 786-0 renal; 69.8% with COLO 205 colon; 95.8% with DU-145 prostate; 68.4% in the assay with K-562 leukemia; 81.8% in the assay with MALME-3M melanoma. In addition, the growth in the assay on MDA-MB-231 breast was 77.4%; in the assay on RXF 393 renal, 37.1%; with SF-268 CNS, 94.9%; in the assay with SF-295 CNS, 64%; in the assay on SF-539 CNS, 77.9%; in the assay on UACC-257 melanoma it was 99.1%. The growth with M14 melanoma is 71.4%.
For `Cc1ccc(-c2nc(C(Cl)Cl)nc3cc(C)nn23)cc1`, the growth with NCI-H23 lung is -18.4% (active); in the assay on NCI-H226 lung it was 70.2%; with NCI-H322M lung, -24.9% (active); with HOP-62 NSCLC, 7.49% (active); in the assay on NCI-H460 lung, -64.8% (active); in the assay with HOP-92 NSCLC, 35%. Also, the growth is 4.52% (active) in the assay on NCI-H522 lung; 81.8% in the assay on 786-0 renal; -36.6% (active) with COLO 205 colon; -12.6% (active) in the assay on DU-145 prostate; 11.2% in the assay on K-562 leukemia; -12.2% (active) in the assay on MALME-3M melanoma. For the same molecule, the growth in the assay with MDA-MB-231 breast is 8.58% (active); in the assay on RXF 393 renal, -66% (active); in the assay with SF-268 CNS it was 21.4%; with SF-295 CNS it was 17.8%; in the assay on SF-539 CNS, 35.1%; with UACC-257 melanoma it was 55.8%. Moreover, the growth with M14 melanoma is -9.67% (active).
`CC(C)(C)C(=O)/C=C/c1ccc([N+](=O)[O-])cc1`: the growth was 85.7% in the assay on NCI-H23 lung; 69.6% with NCI-H226 lung; 103% in the assay with NCI-H322M lung; 103% with HOP-62 NSCLC; 97.9% with NCI-H460 lung; 67.5% in the assay on HOP-92 NSCLC. The growth with A549/ATCC NSCLC was 66.8%; with 786-0 renal, 97.5%; in the assay on COLO 205 colon, 82.5%; in the assay with DU-145 prostate, 80.2%; in the assay with K-562 leukemia it was 13.3%; with MALME-3M melanoma it was 103%. The growth with MDA-MB-231 breast was 81.2%; in the assay with RXF 393 renal it was 93.7%; in the assay on SF-268 CNS it was 90.1%; in the assay with SF-295 CNS, 93.3%; in the assay on SF-539 CNS, 86.9%; with UACC-257 melanoma, 50%. In the assay with M14 melanoma, the growth is 70.9%.

The record behind these values is PubChem BioAssay (NCI).
